Compounds without any hit were thinned out: in the full panel of roughly 83,000, 20% have a hit.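 Results are percent growth after 48 hours of single-concentration exposure. 100 means growth as in untreated cells, lower positive values show inhibition; negative values down to -100 show cell death.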 Values without a mark were called inactive. The source made the active and inactive calls.
tested on: OVCAR-4 ovarian; test: NCI-60 one-dose screen, 48 h (100 = growth as untreated, 0 = no growth, -100 = all killed); settings: 10 µM unless noted
Description: Growth inhibition of the OVCAR-4 human tumor cell line is measured as a screen for anti-cancer activity. Cells are grown in 96 well plates and exposed to the test compound for 48 hours. Compounds are tested at a single concentration, which is 10^-5 M for most compounds. The reported endpoint is percent growth (GI% or GIPRCNT), where numbers from 0 - 100% represent growth inhibition, and numbers from -100% - 0 represent cell death. For example, a value of 40 represents 60% growth inhibition. A value of 0 means no net growth occurred over the course of the experiment. A value of -40 indicates 40% of cells at the beginning of the experiment died by the end of the experiment. A value of -100 means all cells are dead at the end of the experiment.
NCI-60 Human Tumor Cell Lines Screen was performed using the standard one-dose NCI protocol, which is described in more detail at https://dtp.cancer.gov/discovery_development/nci-60/default.htm.
Compounds with GIPRCNT values below 10 were considered active. Activity score was based on GIPRCNT using the following formula: […]
Score is 0 for GIPRCNT values of 100 or above, 50 for GIPRCNT values of 0, and 100 for GIPRCNT values of -100.

| SMILES | growth |
| --- | --- |
| CCN1C(=O)N(CC)C2C1NN=c1s/c(=C3\C(=O)N(CC(C)(C)C)c4ccccc43)c(=O)n12 (stereo not given) | 27.6% |
| O=C1/C(=C/c2ccc(O)cc2)COc2ccc(O)cc21 | 102% |
| CNCCNc1nc2ccccc2c2c(=O)c3cccc(C)c3sc12 | 29.4% |
| O=C(NN1C(=O)CSC1c1ccc(Cl)cc1)c1[nH]c2ccc(F)cc2c1-c1ccccc1 (stereo not given) | 47.4% |
| COc1nc2c(c(=O)n1C)N=C1c3ccccc3C(=O)C1C(c1ccccc1)N2 (stereo not given) | 92.8% |
| O=c1c2cc(F)cc(Cl)c2sc2c(Cl)nc3ccccc3c12 | 98.7% |
| COC(=O)/C(CCC=C(C)C)=C1\[C@@H](OC(C)=O)C[C@@]2(C)[C@H]1C[C@@H](O)[C@H]1[C@@]3(C)CC[C@H](NC(=O)c4cnccn4)[C@@H](C)[C@@H]3CC[C@@]12C | 98.4% |
| COc1ccc(C(O)(CCC(C)C)C(CN2CCOCC2)c2ccc(Cl)cc2)cc1 (stereo not given) | 84.6% |
| COc1nccc2cc3c(=O)n4c(cc5ccccc54)c(=O)n3c12 | 97.3% |
| COc1ccc(/C=C2\SC(=Nc3ccccc3)NC2=O)cc1 | -49.4% (active) |
| O=C(/C=C/c1ccc(C(F)(F)F)cc1)c1ccc(Nc2nc(NCCO)nc(Nc3ccc(Cl)cc3)n2)cc1 | 42.2% |
| CN1C(=O)N(C)C2Nn3c(s/c(=C4\C(=O)N(CCc5ccccc5)c5ccccc54)c3=O)=NC21 (stereo not given) | 79.3% |
| CCCCOCc1cc(CN2CCN(C)CC2)c(O)c2ncccc12 | 31.1% |
| COc1cc2c(cc1OC)C(=O)C(CC1CCN(C(=O)Nc3ccc(C)cc3)CC1)C2 (stereo not given) | 89.8% |
| O=C(NC1CCN(Cc2ccccc2)CC1)c1cc2nc(-c3ccc(Cl)s3)cc(C(F)(F)F)n2n1 | 66.4% |
| Cc1cc(Nc2ccc(OCc3ccccc3)cc2)nc2cc(O)ccc12 | 44.5% |
| O=C1Nc2ccccc2/C1=C/c1ccc[nH]1 | 29.8% |
| COc1ccccc1C(=O)/C=C/c1ccccc1 | 88.6% |
| COc1cc([C@@H]2NC(=O)NC(C)=C2C(=O)Nc2nc(-c3ccc(Cl)cc3)cs2)ccc1O | 90.5% |
| COC(=O)[C@H](NC(=O)C1(C)CCC[C@]2(C)[C@H]3C[C@H]4C(C(C)C)=C[C@]3(CC[C@@H]12)[C@@H]1C(=O)CCC(=O)[C@@H]14)C(C)C (stereo not given in full) | 94.5% |

| SMILES | growth |
| --- | --- |
| COC(=O)[C@@H]1CCCN1C(=O)[C@H]1CCCN1C(=O)[C@@H](Cc1c[nH]c2ccccc12)NC(=S)Nc1cc(C(F)(F)F)cc(C(F)(F)F)c1 | 47.2% |
| N#C/C(=C\c1c(-c2ccccc2)[nH]c2ccccc12)C(=O)c1ccccc1 | 68.9% |
| CCc1ccc(CNCC(O)c2ccccc2)cc1 (stereo not given) | 55.3% |
| COc1ccc(Cn2c(Br)c3c(c2-c2cc(OC)c(OC)c(OC)c2)CCc2sc(NC(=O)c4ccc(OC)cc4)nc2-3)cc1 | 93.3% |
| CCCSC1=NC2C(N(CC)C(=O)N2CC)N1/N=C/C=C/c1ccccc1[N+](=O)[O-] (stereo not given) | 39.9% |
| CCn1c(Cc2ccccc2Nc2c(Cl)cccc2Cl)nnc1SCC(=O)NN1C(=O)/C(=C/c2cccc(OC)c2OC)SC1=S | 94.2% |
| O=C(c1nc2ccccc2[nH]1)C1[C@@H](c2cccc(O)c2)C2CC3CCCCC3N2[C@@]12C(=O)Nc1cc(Cl)ccc12 (stereo not given in full) | 34.4% |
| O=Nc1c(O)ccc2ccccc12.O=Nc1c(O)ccc2ccccc12.O=Nc1c([O-])ccc2ccccc12.[Fe+3] | 104% |
| COc1ccc(-c2nsc3c2NC(=O)CC3c2ccsc2)cc1 (stereo not given) | 31.1% |
| O=C(/C=C/c1ccc(Cl)cc1)c1ccc(Nc2nc(NCCO)nc(N3CCOCC3)n2)cc1 | 93% |
| COc1ccc(CSc2nnc(SCC(=O)Nc3ccc(Cl)cc3)s2)cc1 | 84.7% |
| O=C(Nc1ccc(Br)cc1F)c1cc(F)ccc1O | 12.4% |
| O=c1c2cc(F)ccc2sc2c(Nc3ccncc3)nc3ccccc3c12 | -67.5% (active) |
| CC[C@@H](C)[C@H](NC(=O)Cn1cc(CNC(=O)[C@@H](NC(=O)OCc2ccccc2)C(C)C)nn1)C(=O)O | 111% |
| O=C(Nc1ccc(I)cc1F)c1cc(Cl)ccc1O | 15% |
| Nc1nc2c(ncn2[C@@H]2O[C@H](CS)[C@@H](O)[C@H]2O)c(=O)[nH]1 | 99.1% |
| Nc1ccc(-n2c(=O)oc3ccc(Cl)cc3c2=O)c(Cl)c1 | 18.2% |
| COc1cccc(C(=O)Cn2cc(/C=C(\C#N)S(=O)(=O)c3ccccc3)c3ccccc32)c1 | 95.6% |
| CCOc1cccc(/C=N/NC(=O)C(=O)Nc2cccc(C(F)(F)F)c2)c1O | 31% |
| Cc1sc2ncnc(Sc3nc4ccccc4[nH]3)c2c1C | -15.4% (active) |

Reference: PubChem BioAssay (NCI)
